Screens as filed in PubChem.
Compounds with a hit are over-represented: about 13% of the library has one in this group of screens.
FMDV antiviral: High Throughput Screening for Foot and Mouth Disease Virus Antivirals. FMDV antiviral cell-based qHTS. AID 1159524, 2015. Potency, µM (doses to about 57.9 µM), inactives show top-dose activity change, negative = inhibition, usual class: inhibitors. 410,000 compounds, 1.2% hits; calls by dose curve; tested in HEK293T cells; further: read-out not given here; potency means the concentration at half of the fitted maximal effect; on the % scale 0 is the no-effect control and ±100 the full control effect; nearly all actives have a fitted effect of over 45% in size
Lassa entry inh: qHTS for Inhibitors of binding or entry into cells for Lassa Virus | Lassa virus pseudotype entry inhibition, cell reporter | Potency, µM (titrated, usually from 37.9 µM), for the others: top-dose activity change, negative = inhibition, actives largely listed as inhibitors | 300,000 compounds, 1.2% hits; calls by dose curve; tested in HEK293 cells; further: potency means the concentration at half of the fitted maximal effect; on the % scale 0 is the no-effect control and ±100 the full control effect; nearly all actives have a fitted effect of over 50% in size
Shiga toxin inh: A qHTS for Small Molecule Inhibitors of Shiga Toxin; Vero cells, Shiga toxin protein synthesis inhibition reporter; inhibition, % at 38.7 µM; 290,000 compounds, 9.2% hits; in the data active means inhibition mostly above about 28%, no sharp cut-off; inactive means mostly below about 43%; further: 0% is about no effect
HCV inh: qHTS Assay for Inhibitors of Hepatitis C Virus (HCV); AID 651820, 2012; Huh7.5.1 HCVcc-Cre infection, luciferase reporter, 44 h; Potency, µM (titrated, usually from 41.8 µM), for the others: at the top dose activity change, negative = inhibition, actives largely listed as inhibitors; 340,000 compounds, 3.4% hits; active means well fitted inhibition curve with a large enough effect; inconclusive means small, poorly fitted or top-dose-only effect, or another doubt; inactive means no such curve, though single readings can be large or run the other way; further: potency means the concentration at half of the fitted maximal effect; on the % scale 0 is the no-effect control and ±100 the full control effect
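Cells seeded at 1,000/well and cultured 4 h, then compounds added followed by HCVcc-Cre virus (~0.5 moi). After 44 h further culture, luciferase substrate was added, plates held 15 min at room temperature, and luminescence read for 15 sec.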
CHX counter: Cycloheximide Counterscreen for Small Molecule Inhibitors of Shiga Toxin; cell reporter, cycloheximide protein synthesis inhibition counterscreen; max response, %; 300,000 compounds, 12% hits; AID 2314, 2010; in the data active means max response mostly above about 13%, no sharp cut-off; inactive means mostly below about 14%; further: read at 38.3 µM for the half of the compounds with a filed dose; 0% is about no effect
Marburg entry inh: qHTS for inhibitors of binding or entry into cells for Marburg Virus. Potency, µM (top dose mostly 37.8 µM), without a hit: top-dose activity change, negative = inhibition, hits mostly inhibitors. Marburg virus pseudotyped entry inhibition, cell reporter. 300,000 compounds, 1.8% hits; calls by dose curve; tested in HEK293 cells; further: potency means the concentration at half of the fitted maximal effect; on the % scale 0 is the no-effect control and ±100 the full control effect
* = called active by the depositor; ? = inconclusive; . = not tested or not shown; + = active, no number; ! = not active in a repeat; [ ] = remark or other dose.

SMILES	FMDV antiviral	Lassa entry inh	Shiga toxin inh	HCV inh	CHX counter	Marburg entry inh
O=C(N/N=C/c1cccc2ccccc12)C(=O)N1CCCC1	31%	-22%[46.1 µM]	24	-22%	0	-9%[46.1 µM]
Cc1ccc(C)c(NC(=S)N2C3CCCC2CC(NC(=O)C2CC2)C3)c1 (stereo unspecified)	-8%	.	-19	8%	-1	14%[46.1 µM]
O=C(CCn1cccn1)Nc1ccc(Br)cc1F	13%	?	.	.	.	.
CCOc1ccc(C(=O)OCC(=O)NCC2CCCO2)cc1 (stereo unspecified)	11%	.	.	0%	.	.
Cc1ccc(NCC(=O)c2ccc([N+](=O)[O-])cc2)cc1	68%	-1%	85*	-12%	43*	?
CCOC(=O)CCCNC(=O)CCNC(=O)c1ccc(OC(C)C)cc1	31%	0%	54*	2%	17*	-1%
CC(=NNc1nc2ccccc2s1)c1ncccn1	-16%	1µM*	.	?	.	?
CC1=CC(C)(C)Nc2ccc(OC(=O)c3ccco3)cc21	.	?	38	?	17*	?
CCOC(=O)N1CCN(C(=O)C2CCCN(c3nc4ccc(OCC)cc4s3)C2)CC1 (stereo unspecified)	-17%	.	30*	?	13	.
CCCc1nc(SCC(=O)N2CCC(Cc3ccccc3)CC2)c2c(=O)n(C)c(=O)n(C)c2n1	?	.	-1	10µM*!	-1	-1%
Cc1noc(C)c1COc1ccccc1C(=O)Nc1cccc(S(=O)(=O)N(C)C)c1	-21%	0%	.	-6%	.	-17%
Cc1ccc(-n2c(SCC(=O)N3Cc4ccccc4CC3C(=O)O)nnc2-c2cccnc2)c(C)c1 (stereo unspecified)	22%	-11%[46.1 µM]	-9	23%	-3	5%[46.1 µM]
O=C(COC(=O)c1ccc[nH]c1=O)NCCc1ccc(F)cc1	-12%	22%	1	23%	13	-5%[46.1 µM]
COc1cc(CNC2CCCC2)cc(Br)c1OCC(=O)Nc1ccccc1C	-7%	.	-15	-23%	-6	.
CN(C(=O)c1ccccn1)c1nnc(-c2cccnc2)s1	56%	2%	32	-12%	54*	?
COCC1CCN(C(=O)c2ccc3oc(Cc4ccc(Cl)cc4)nc3c2)C1 (stereo unspecified)	6%	7%	.	-10%	.	-8%
CCOC(=O)N1CCC(NC(=O)CSCc2nc(-c3ccc(OCC)cc3)oc2C)CC1	?	.	8	?	10	.
COc1cccc(OC)c1C(=O)NNC(=O)c1cccc(COc2ccc3c(c2)CCC3)c1	-17%	?	184*	?	65*	?
CCCc1nc(SCC(=O)N2CCCc3ccccc32)c2c(=O)n(C)c(=O)n(C)c2n1	-24%	.	11	10µM*	4	1%
COc1ccc(/C=N/NC(=O)c2nnn(-c3nonc3N)c2C)cc1OC	-10%	.	.	.	.	.
C#C[C@]1(O)CC[C@H]2[C@@H]3CCc4cc(OC5CCCC5)ccc4[C@H]3CC[C@@]21C	-8%	.	-8	0.63µM*	-2	.
CCCNC(=O)CN(c1ccccc1)S(=O)(=O)c1ccc(OC)c(OC)c1	-3%	11%	4	-4%	0	0%
CCn1c(NC(=S)Nc2ccccc2)nc2ccccc21	65%	3%	53*	5%	29*	0%
CC(=O)N1CCN(c2ccc(NC(=O)c3cccc(Cl)c3)cc2)CC1	26%	6%[46.1 µM]	73*	-7%	31*	?
CC1(C)CC(NC(=O)N2c3ccccc3Sc3ccccc32)CC(C)(C)N1	-3%	-4%	-3	-6%	-2	3.2µM*
SMILES	FMDV antiviral	Lassa entry inh	Shiga toxin inh	HCV inh	CHX counter	Marburg entry inh
CN(C)/C=N/c1nc(-c2ccc3c(c2)OCO3)cs1	37%	?	178*	?	53*	-8%[46.1 µM]
O=C(O)CSc1nc2sc3c(c2c(=O)n1-c1ccccc1)CCC3	9%	-13%	9	-5%	-4	-1%[46.1 µM]
COc1ccccc1NC(=O)N1CCCC(CNC(=O)c2ccccc2Cl)C1 (stereo unspecified)	15%	6%[46.1 µM]	27	5%	0	16%[46.1 µM]
COc1cc(/C=N/N(C)C)ccc1OC(=O)c1cccs1	9%	24%	71*	0%	29*	3%
Cc1ccc(NC(=O)Cn2nnc(C(=O)Nc3ccc(C)c(C)c3)c2N)cc1	5%	?	4	?	15*	19%
Oc1ccc(Br)cc1C1C=C(c2ccc3c(c2)OCO3)NC(c2cccc(F)c2)N1 (stereo unspecified)	.	.	50	.	34*	.
COc1ccc(C(C(=O)NCc2ccccc2)N(Cc2ccco2)C(=O)c2cnccn2)cc1 (stereo unspecified)	10%	-5%	-10	-6%	-4	11%[46.1 µM]
COc1ccc2[nH]c3c(NCCN4CCCCC4)ncnc3c2c1	.	.	4	.	6	-5%
O=C(CCS(=O)(=O)c1ccc(Cl)cc1)Nc1ccc(N2CCOCC2)cc1	-9%	-1%	0	24%	1	28%[46.1 µM]
COc1ccc(C(=O)Nc2nnc(C)s2)cc1	31%	0%[46.1 µM]	.	.	.	.
Cc1ccsc1C(=O)Nc1ccc(F)c([N+](=O)[O-])c1	5%	?	53*	-15%	35*	7%
Cc1ccc(-c2ccccc2NC(=O)CCl)o1	0%	-22%	51	-27%	16*	?
Cn1c(=O)c2c(ncn2CC(=O)Nc2nc3ccc(F)cc3s2)n(C)c1=O	11%	18%	31	-23%	13*	3%
Cc1ccc(-n2ncc3c2CCCC3NC(=O)c2ocnc2C)cc1C (stereo unspecified)	?	?	-10	?	5	?
CCOCC(=O)Nc1nc2ccccc2s1	35%	?	125*	6%	48*	5%
CCN1CCN(c2ccc(NC(=O)c3ccc4c(c3)[nH]c(=O)n4Cc3ccc(F)cc3)cc2)CC1	-22%	?	10	7.1µM*	-3	?
N#Cc1ccc(N2Cc3ccccc3C2=NC(=O)c2cccs2)cc1	25%	-6%	+	?	38*	?
COc1ccc(C=Nc2cccnc2N)cc1	1%	27%[46.1 µM]	.	-1%	24*	8%[46.1 µM]
COc1ccccc1N1CCN(CCCCNS(=O)(=O)c2cccc3c(N(C)C)cccc23)CC1	.	15µM*	.	.	.	7.1µM*
COc1ccc(C(=O)CSc2nc(C)cc(=O)[nH]2)cc1C	6%	25%[46.1 µM]	-6	6%	-3	0%[46.1 µM]
